In PubChem BioAssay (Tox21):
A number with no mark means an inactive call. Activity calls are given as the source filed them. Calls come from the whole dose curve; as a rule, active = well fitted activation curve with a large enough effect in the repeat runs; inconclusive = weak or mixed curves; inactive = flat fitted curve, though single readings scatter.

assay: A CellTox Green Cytotoxicity Assay to monitor cytotoxicity in HepG2 cells - 0 hour (AID 1224882); details: CellTox Green fluorescence; series mostly up to 76.8 µM; cytotoxicity: at the top concentration; note: nearly all actives have a fitted effect of over 35% in size
Description: National Center for Advancing Translational Sciences [NCATS]
NIH Chemical Genomics Center [NCGC]
U.S. Environmental Protection Agency [EPA]
National Institutes of Environmental Health Sciences [NIEHS]
National Toxicology Program [NTP]
Cell-based models are critical for drug discovery. Determining the natural cytotoxic effects resulting from test compounds is an essential research activity. A CellTox Green Cytotoxicity Assay to monitor cytotoxicity in real time of continues cell culture during 40 hours of the compound treatment was used to screen Tox21 10K library compounds in HepG2 cells. CellTox Green Cytotoxicity Assay is a nonlytic, homogeneous, biofluorescent method to measure cytotoxicity in cell culture after experimental manipulation. The assay system uses a proprietary asymmetric cyanine dye that is excluded from viable cells but preferentially stains the dead cell's DNA. […] Viable cells produce no appreciable increases in fluorescence. Therefore, the fluorescence signal produced by the binding interaction with dead cell DNA is proportional to cytotoxicity.
The mixture of HepG2 cell suspension and reagents were dispensed at 600cells/6 ul/well in 1536-well tissue culture treated black solid bottom plates using a Multidrop dispenser. After the assay plates were incubated at a 37 C/5% CO2 incubator for 5 hours, 23 nL of compounds dissolved in DMSO, positive and negative controls was transferred to the assay plate by a pintool work station. The plates were incubated at 37 C for 40 hours. The fluorescence intensity were measured at 0h, 8h, 16h, 24h, 32h and 40h time points using ViewLux plate reader during compound treatment.
% is set by controls: 0 for no effect and ±100 for the full control effect.

Row | SMILES | cytotoxicity | Potency
1 | CCN1CCC[C@H]1CNC(=O)c1cc(S(N)(=O)=O)ccc1OC | -0.911% [at 35.3 µM] | 
2 | O=C(CCCN1CCN(c2ccccn2)CC1)c1ccc(F)cc1 | -1.04% [at 35.3 µM] | 
3 | CCCCCCCCCCCCCC=O | 11.5% [at 6.97 µM] | 
4 | C=CCOCC(CC)(CO)COCC=C | -3.16% | 
5 | C[N+](C)(C)CC(O)CC(=O)[O-] (stereo not given) | 5.75% [at 35.3 µM] | 
6 | CCC(C)S (stereo not given) | -2.37% [at 2.72 µM] | 
7 | OC1CCCCC1c1ccccc1 (stereo not given) | 0.429% | 
8 | COc1ccccc1OCC(O)CN1CCN(CC(=O)Nc2c(C)cccc2C)CC1 (stereo not given) | -0.654% [at 35.3 µM] | 
9 | CCn1nc(C(=O)O)c(=O)c2cc3c(cc21)OCO3 | -1.53% [at 35.3 µM] | 
10 | OCCCC1CCCCC1 | -4.73% | 
11 | NCCc1cnc[nH]1 | -0.128% [at 35.3 µM] | 
12 | CN1CCCC1 | 2.4% | 
13 | OC(CCN1CCCCC1)(c1ccccc1)C1CC2C=CC1C2 (stereo not given) | -0.121% [at 35.3 µM] | 
14 | CC(C(=O)O)c1ccc(CC2CCCC2=O)cc1 (stereo not given) | -11.6% [at 35.3 µM] | 
15 | Nc1ccc(S(=O)(=O)Nc2ccnn2-c2ccccc2)cc1 | 3.97% [at 15.8 µM] | 
16 | FC(F)OC(Cl)C(F)(F)F (stereo not given) | -0.086% | 
17 | CC(=O)OCC(=O)[C@@]1(O)CCC2C3CCC4=CC(=O)CC[C@]4(C)C3[C@@H](O)C[C@@]21C (stereo not given in full) | 7.76% [at 35.3 µM] | 
18 | CC(C)(CC(=O)O)C(=O)O | 16.3% | 
19 | CCOC(=O)CCC(C)=O | 0.694% | 
20 | CCCCCCCCCCCCCCCCC | -1.86% | 

Row | SMILES | cytotoxicity | Potency
21 | Cc1ccc(C#N)cc1 | -3.68% | 
22 | Cc1cnc(NS(=O)(=O)c2ccc(N)cc2)nc1 | -0.308% [at 35.3 µM] | 
23 | CN1CCC(=C2c3ccccc3CC(=O)c3sccc32)CC1 | -1.29% [at 35.3 µM] | 
24 | C1CN(CCOCCN2CCOCC2)CCO1 | 1.16% | 
25 | COCCc1ccc(OCC(O)CNC(C)C)cc1 (stereo not given) |  | inactive
26 | CC(=O)N(CC(O)CO)c1c(I)c(C(=O)NCCO)c(I)c(C(=O)NCC(O)CO)c1I (stereo not given) | -1.19% [at 35.3 µM] | 
27 | c1ccc([C@H]2CN3CCSC3=N2)cc1 | 1.52% [at 35.3 µM] | 
28 | CC(=O)CC(C)C | 0.538% | 
29 | N=C(N)c1ccc2cc(OC(=O)c3ccc(N=C(N)N)cc3)ccc2c1 | -14.1% [at 35.3 µM] | 
30 | O=C1OC(=O)C2CCCCC12 (stereo not given) | -2.94% | 
31 | O=C(O)c1ccccc1OP(=O)(O)O | -3.32% [at 35.3 µM] | 
32 | Cc1ccc(Cl)cc1Cl | 0.238% | 
33 | NC(=O)COCCN1CCN(C(c2ccccc2)c2ccc(Cl)cc2)CC1 (stereo not given) | 3.05% [at 35.3 µM] | 
34 | COC(=O)CC(C)=O | -4.78% | 
35 | CC(NC(CCc1ccccc1)C(=O)O)C(=O)N1C(=O)N(C)CC1C(=O)O (stereo not given) | -2.75% [at 35.3 µM] | 
36 | CCCCCSCCCCC | 3.12% | 
37 | CN1C(=O)N(C)C(O)C1O (stereo not given) | -5.27% | 
38 | O=S(O)CO | -5.93% | 
39 | CCc1cccc2c(CCO)c[nH]c12 | 0.944% [at 35.3 µM] | 
40 | C=C[Si](OC(=C)C)(OC(=C)C)OC(=C)C | 13.1% | 
